Assay results taken from PubChem BioAssay AID1159580 (chemical genetic matrix, 2015).
In all, about 5,500 compounds went through this assay and about 2,000 (36%) were called active. Roughly 18% stayed inconclusive and do not appear here. Cut-off read from the data, not from the text of the source: active = normalized growth mostly below about 0.91 (no sharp cut-off); inconclusive = no clear call, values can overlap the other calls; inactive = mostly above about 0.92. Some of the results follow.

Experiment: chemical genetic growth profiling, strain panel (AID 1159580);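 note: tested at 20 µM; growth read once vehicle control cultures reached saturation at 30 °C; 1 = growth at the plate median or of vehicle wells; lower values mean less growth of the strain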
Settings: S. cerevisiae deletion strains, growth OD
[1] = locus YDL101C, strain DUN1, active compounds read low
[2] = locus YHR030C, strain SLT2, active compounds read low

Measured: normalized growth

COC(=O)C1=C(Nc2ccc(Cl)cc2)CSC1
inactive: locus YAL013W, strain DEP1, active compounds read low 0.956 | locus YBR229C, strain ROT2, active compounds read low 0.967 | locus YCL061C, strain MRC1, active compounds read low 0.959 | [1] 0.941 | locus YDR150W, strain NUM1, active compounds read low 0.929 | locus YGR078C, strain PAC10, active compounds read low 0.949 | locus YHR087W, strain rtc3, active compounds read low 0.962 | locus YJR075W, strain HOC1, active compounds read low 0.911 | locus YLR058C, strain SHM2 (second series), active compounds read low 0.969 | locus YMR219W, strain ESC1, active compounds read low 0.972 | locus YMR263W, strain SAP30, active compounds read low 0.953 | locus YNL153C, strain GIM3, active compounds read low 0.965 | locus YNL322C, strain KRE1, active compounds read low 0.97 | locus YPL055C, strain LGE1, active compounds read low 0.811
active: locus YDL134C, strain PPH21, active compounds read low 0.773 | locus YEL061C, strain CIN8, active compounds read low 0.771 | [2] 0.203 | locus YJL187C, strain SWE1, active compounds read low 0.902 | locus YKL190W, strain CNB1, active compounds read low 0.834 | locus YLR039C, strain RIC1, active compounds read low 0.455 | locus YLR085C, strain ARP6, active compounds read low 0.368 | locus YLR262C, strain YPT6, active compounds read low 0.468 | locus YML094W, strain GIM5, active compounds read low 0.833 | locus YMR307W, strain GAS1, active compounds read low 0.417 | locus YNL298W, strain CLA4 (second series), active compounds read low 0.676 | locus YNR030W, strain Alg12, active compounds read low 0.759 | locus YOL006C, strain TOP1, active compounds read low 0.522 | locus YPL241C, strain CIN2, active compounds read low 0.742 | locus YPR135W, strain CTF4, active compounds read low 0.314

Fc1ccc(N/N=C\Cc2nnnn2-c2ccccc2)c(F)c1
inactive: locus YAR019C, strain CDC15, active compounds read low 0.957 | locus YBL105C, strain PKC1, active compounds read low 0.951 | locus YBR135W, strain CKS1, active compounds read low 0.947 | locus YBR136W, strain MEC1, active compounds read low 0.952 | locus YBR160W, strain CDC28, active compounds read low 0.961 | locus YDL017W, strain CDC7, active compounds read low 0.956 | locus YDL028C, strain MPS1, active compounds read low 0.955 | [1] 0.967 | locus YDL108W, strain KIN28, active compounds read low 0.948 | locus YDL132W, strain cdc53, active compounds read low 0.952 | locus YDR052C, strain DBF4, active compounds read low 0.946 | locus YDR054C, strain cdc34, active compounds read low 0.904 | locus YDR226W, strain ADK1, active compounds read low 0.95 | locus YFL009W, strain cdc4, active compounds read low 0.954 | locus YFL029C, strain CAK1, active compounds read low 0.955 | locus YFR003C, strain YPI1, active compounds read low 0.955 | locus YFR028C, strain CDC14, active compounds read low 0.953 | locus YHR205W, strain SCH9, active compounds read low 0.622 | locus YIL147C, strain SLN1, active compounds read low 0.958 | locus YJL128C, strain PBS2, active compounds read low 0.963 | locus YJR016C, strain ILV3, active compounds read low 0.973 | locus YKL193C, strain SDS22, active compounds read low 0.954 | locus YMR001C, strain CDC5, active compounds read low 0.951 | locus YMR277W, strain FCP1, active compounds read low 0.952 | locus YNL006W, strain LST8, active compounds read low 0.962 | locus YNL161W, strain CBK1, active compounds read low 0.954 | locus YNL207W, strain RIO2, active compounds read low 0.952 | locus YNL222W, strain SSU72, active compounds read low 0.954 | locus YOL078W, strain AVO1, active compounds read low 0.947 | locus YOR329C, strain SCD5, active compounds read low 0.964 | locus YPL209C, strain IPL1, active compounds read low 0.958 | locus YPR025C, strain CCL1, active compounds read low 0.956 | locus YPR106W, strain ISR1, active compounds read low 0.976 | locus YPR111W, strain DBF20, active compounds read low 0.97 | strain NNK1, active compounds read low 0.971 | strain TSCII, active compounds read low 0.945
active: locus YDL214C, strain PRR2, active compounds read low 0.554 | locus YDR477W, strain SNF1, active compounds read low 0.332 | locus YER123W, strain YCK3, active compounds read low 0.283 | locus YER133W, strain GLC7, active compounds read low 0.592 | locus YFR019W, strain FAB1, active compounds read low 0.414 | locus YGR040W, strain KSS1, active compounds read low 0.478 | locus YGR052W, strain FMP48, active compounds read low 0.302 | locus YGR092W, strain DBF2, active compounds read low 0.122 | [2] 0.387 | locus YHR079C, strain IRE1, active compounds read low 0.366 | locus YHR082C, strain KSP1, active compounds read low 0.571 | locus YJL095W, strain BCK1, active compounds read low 0.16 | locus YJL157C, strain FAR1, active compounds read low 0.519 | locus YJR066W, strain TOR1 (second series), active compounds read low 0.246 | locus YJR066W, strain TOR1, active compounds read low 0.356 | locus YKL048C, strain ELM1, active compounds read low 0.55 | locus YKL067W, strain YNK1, active compounds read low 0.427 | locus YKL101W, strain HSL1, active compounds read low 0.341 | locus YKL203C, strain TOR2, active compounds read low 0.481 | locus YLR113W, strain HOG1, active compounds read low 0.426 | locus YLR133W, strain CKI1, active compounds read low 0.55 | locus YLR403W, strain SFP1, active compounds read low 0.429 | locus YML070W, strain DAK1, active compounds read low 0.249 | locus YMR205C, strain PFK2 (second series), active compounds read low 0.646 | locus YNL020C, strain ARK1, active compounds read low 0.536 | locus YNL183C, strain NPR1, active compounds read low 0.358 | locus YNL307C, strain MCK1 (second series), active compounds read low 0.189 | locus YOL136C, strain PFK27, active compounds read low 0.385 | locus YOR061W, strain CKA2, active compounds read low 0.222 | locus YOR119C, strain RIO1, active compounds read low 0.408 | locus YOR231W, strain MKK1, active compounds read low 0.328 | locus YPL031C, strain PHO85, active compounds read low 0.315 | locus YPL153C, strain RAD53, active compounds read low 0.359 | locus YPL204W, strain HRR25, active compounds read low 0.406 | locus YPL256C, strain CLN2, active compounds read low 0.537
